Laboratory results from PubChem BioAssay (NCATS).
Inconclusive results are not listed. Activity calls are given as the source filed them. Unless noted, calls follow the shape of the dose curve; as a rule, active = well fitted curve in the direction sought with a large enough effect; inconclusive = small, poorly fitted or top-dose-only effect, or another doubt; inactive = no such curve, though single readings can be large; an effect the other way counts as inactive or inconclusive.

molecular target: 3',5'-cyclic-AMP phosphodiesterase 4B (Homo sapiens) (UniProt Q07343); assay: qHTS Assay for Inhibitors of PDE-IV (AID 607; active = well fitted activation curve with a large enough effect in the main read-out, with a control signal flat, not every such curve was filed as active; also: % of control where 0% means no effect); details: HEK293 ACTOne CNG channel cells, membrane potential fluorescence; series mostly up to 22.9 µM; activation (PDE inhibition): at the top concentration
Summary of the method: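 HEK293 ACTOne cells with CNG channel (1000/well), endogenous PDE4; membrane potential dye, compounds up to 22.9 uM final. Fluorescence Ex 535/Em 590; RO 20-1724 (100 uM final) as reference.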

Sequence of 3',5'-cyclic-AMP phosphodiesterase 4B (Homo sapiens) (Q07343 whole entry, looked up): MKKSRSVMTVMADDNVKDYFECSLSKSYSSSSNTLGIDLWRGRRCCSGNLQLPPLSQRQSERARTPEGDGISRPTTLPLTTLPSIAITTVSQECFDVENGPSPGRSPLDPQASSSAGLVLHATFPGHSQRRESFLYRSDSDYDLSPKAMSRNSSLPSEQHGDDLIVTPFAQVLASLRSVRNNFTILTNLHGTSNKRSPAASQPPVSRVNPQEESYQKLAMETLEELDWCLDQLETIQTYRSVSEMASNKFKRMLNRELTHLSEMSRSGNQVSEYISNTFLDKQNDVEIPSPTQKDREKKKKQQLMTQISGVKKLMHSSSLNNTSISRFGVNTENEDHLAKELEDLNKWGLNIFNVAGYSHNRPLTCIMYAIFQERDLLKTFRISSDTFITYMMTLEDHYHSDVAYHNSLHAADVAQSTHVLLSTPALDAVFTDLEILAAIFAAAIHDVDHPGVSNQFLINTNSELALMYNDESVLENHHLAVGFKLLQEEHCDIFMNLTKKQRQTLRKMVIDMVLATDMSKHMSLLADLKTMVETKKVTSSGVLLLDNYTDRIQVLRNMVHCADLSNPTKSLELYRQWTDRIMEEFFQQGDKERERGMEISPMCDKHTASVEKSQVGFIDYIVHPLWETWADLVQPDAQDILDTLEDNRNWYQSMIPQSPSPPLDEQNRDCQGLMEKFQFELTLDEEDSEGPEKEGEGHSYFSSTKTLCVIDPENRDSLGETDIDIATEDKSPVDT

Activation (PDE inhibition), inactive:
O=C(c1cnccn1)N1CCC2(CCCN(c3ncccn3)C2)CC1 4.13%
COc1ccc(-n2c(=O)c(-c3cc(F)cc(F)c3)nc3cnc(N4CCNCC4)nc32)cc1 -6.08%
COc1ccc(NC(=O)N2CC3(CCN(C(=O)c4cccc(F)c4)CC3)C2)cc1 21.4%
Oc1cc2c(c(Cl)c1O)CCNC[C@H]2c1ccccc1 7.07%
COc1ccc(Oc2ncc3nc(-c4cccs4)c(=O)n(Cc4cccs4)c3n2)cc1 6.61%
O=c1c(-c2cccs2)nc2cnc(Oc3cccc(Cl)c3)nc2n1C[C@H]1CCCO1 26.6%
c1ccc(-c2ccc(N3CCCC4(CCNCC4)C3)cc2)cc1 2.14%
COc1cccc(Nc2ncc3nc(-c4ccc(F)cc4)c(=O)n(C[C@H]4CCCO4)c3n2)c1 -11.2%
CC(C)NC(=O)N1CC[C@@]2(CCCN(C(=O)c3ccco3)C2)C1 -4.62%
O=c1c(-c2ccc(Cl)cc2)nc2cnc(N3CCOCC3)nc2n1C1CC1 5.11%
O=c1c(-c2ccc(Cl)cc2)nc2cncnc2n1Cc1ccc(F)cc1 -1.83%
O=C(c1cnccn1)N1CCC2(CC1)CN(Cc1cc(C(F)(F)F)cc(C(F)(F)F)c1)C2 9.3%
COC(=O)N1CCC2(CCN(C(=O)Nc3cccc(F)c3)CC2)CC1 14.4%
COc1ncc2nc(CCc3ccccc3)c(=O)n(CCC#N)c2n1 28.6%
CCNc1ncc2nc(-c3cc(F)cc(F)c3)c(=O)n(-c3ccc(OC)cc3)c2n1 11.9%
O=C(c1cnccn1)N1CCC2(CCCN(c3ccccn3)C2)CC1 1.25%
O=S(=O)(c1ccccc1)N1CCC2(CCCN(Cc3cc(C(F)(F)F)cc(C(F)(F)F)c3)C2)CC1 28.2%
O=C(Oc1ccccc1)N1CCC2(CCCN(c3ncccn3)C2)CC1 -6.53%
CCNc1ncc2nc(-c3ccccc3)c(=O)n(CCc3ccccc3)c2n1 -16%
COc1ccc(Oc2ncc3nc(-c4ccccc4)c(=O)n(Cc4cccs4)c3n2)cc1 -5.03%
COCCn1c(=O)c(-c2cccs2)nc2cnc(Oc3cccc(Cl)c3)nc21 14%
COc1ccccc1CNc1nc(-c2ccc(N(C)C)cc2)nc2ccccc12 17%
CCNc1ncc2nc(-c3cccc(C#N)c3)c(=O)n(C)c2n1 -5.14%
COc1ccc(NC(=O)N2CCC3(CC2)CCN(C(=O)c2cccc(F)c2)CC3)cc1 2.1%
O=c1c(-c2ccc(Cl)cc2)nc2cnc(N3CCNCC3)nc2n1Cc1ccc(F)cc1 -10.7%
COc1ncc2nc(-c3ccc(Cl)cc3)c(=O)n(CCc3ccccc3)c2n1 25.4%
O=C(c1cccc(F)c1)N1CCC2(CC1)CCN(c1ccc(-c3ccccc3)cc1)CC2 11.1%
O=c1cnc2cnc(Nc3ccccc3)nc2n1C[C@H]1CCCO1 11.3%

molecular target: Cytochrome P450 3A4 (Homo sapiens) (UniProt P08684); assay: qHTS Assay for Inhibitors and Substrates of Cytochrome P450 3A4 (AID 884); details: recombinant CYP3A4, Luciferin-PPXE luminescence; series mostly up to 57.1 µM; activity change, negative = inhibition: at the top concentration; also: nearly all actives have a fitted effect of over 50% in size; also: potency is read from the fitted curve at half-maximal effect; as to activity change, negative = inhibition: % is scaled to controls: 0 for no effect and ±100 for the full control effect
Summary of the method: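 20 nM human CYP3A4 with 25 uM Luciferin-PPXE (at KM) in 200 mM KPO4, preincubated 10 min with compound; NADPH regeneration started a 60 min RT reaction. Luciferin detected by luminescence, normalized to 57 uM ketoconazole as full inhibition.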

Sequence of Cytochrome P450 3A4 (Homo sapiens) (P08684 whole entry, looked up): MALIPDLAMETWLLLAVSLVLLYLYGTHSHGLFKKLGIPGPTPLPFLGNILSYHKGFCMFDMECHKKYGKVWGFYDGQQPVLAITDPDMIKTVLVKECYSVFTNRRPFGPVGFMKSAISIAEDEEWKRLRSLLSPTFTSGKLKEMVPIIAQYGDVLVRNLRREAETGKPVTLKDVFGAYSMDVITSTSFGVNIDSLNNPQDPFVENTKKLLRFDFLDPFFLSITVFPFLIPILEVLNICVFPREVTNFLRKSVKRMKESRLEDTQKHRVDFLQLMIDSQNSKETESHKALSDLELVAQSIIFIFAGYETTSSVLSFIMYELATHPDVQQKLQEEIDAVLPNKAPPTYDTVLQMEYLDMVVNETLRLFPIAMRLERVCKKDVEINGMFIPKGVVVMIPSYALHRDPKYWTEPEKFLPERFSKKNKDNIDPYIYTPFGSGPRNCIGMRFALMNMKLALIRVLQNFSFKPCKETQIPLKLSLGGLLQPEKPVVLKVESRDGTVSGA

Potency, active:
COc1ccc(Oc2ncc3ncc(=O)n(CCc4ccccc4)c3n2)cc1 1.26 µM
COc1cccc(Cn2c(=O)c(CCc3ccccc3)nc3cnc(OC)nc32)c1 2.51 µM
COc1ccccc1-c1nc(N(C)Cc2ccco2)c2ccccc2n1 7.94 µM
COc1ccccc1CNc1nc(-c2ccc(N(C)C)cc2)nc2ccccc12 3.16 µM

Activity change, negative = inhibition, inactive:
COc1ccc(NC(=O)N2CCC3(CC2)CCN(C(=O)c2cccc(F)c2)CC3)cc1 97.4%
O=C(c1cccc(F)c1)N1CCC2(CC1)CCN(c1ccc(-c3ccccc3)cc1)CC2 223%

molecular target: Cytochrome P450 3A4 (Homo sapiens) (UniProt P08684); assay: qHTS Assay for Activators of Cytochrome P450 3A4 (AID 885); details: recombinant CYP3A4, Luciferin-PPXE luminescence, 60 min; series mostly up to 57.1 µM; activity change, positive = activation: at the top concentration; also: nearly all actives have a fitted effect of over 65% in size; also: potency is read from the fitted curve at half-maximal effect
Summary of the method: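 Human CYP3A4 (20 nM) with Luciferin-PPXE at 25 uM (its KM) in 200 mM KPO4; 10 min compound preincubation, then NADPH regeneration and 60 min reaction at RT. Luciferin read by luminescence; normalized to 57 uM ketoconazole full inhibition.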

Activity change, positive = activation, inactive:
COCCNc1nc(-c2ccccc2C(F)(F)F)nc2ccccc12 -67.8%
COc1ccc(-n2c(=O)c(-c3cc(F)cc(F)c3)nc3cnc(N4CCNCC4)nc32)cc1 -34.9%
COc1ccc(NC(=O)N2CCCC3(CCN(C(=O)c4cccc(F)c4)CC3)C2)cc1 -59.4%
O=c1c(-c2cccs2)nc2cnc(Oc3cccc(Cl)c3)nc2n1C[C@H]1CCCO1 -57.5%
c1ccc(-c2ccc(N3CCCC4(CCNCC4)C3)cc2)cc1 -66.1%
O=c1c(-c2ccc(Cl)cc2)nc2cncnc2n1Cc1ccc(F)cc1 -53.9%
CCNc1ncc2nc(-c3cc(F)cc(F)c3)c(=O)n(-c3ccc(OC)cc3)c2n1 -67.6%
COc1ccc(Oc2ncc3ncc(=O)n(CCc4ccccc4)c3n2)cc1 -85.2%
O=C(c1cnccn1)N1CCC2(CCCN(c3ccccn3)C2)CC1 -44.9%
COc1cccc(Cn2c(=O)c(CCc3ccccc3)nc3cnc(OC)nc32)c1 -100%
CCNc1ncc2nc(-c3cc(F)cc(F)c3)c(=O)n(-c3ccccc3)c2n1 -34.6%
CCNc1ncc2nc(-c3ccccc3)c(=O)n(CCc3ccccc3)c2n1 -47.1%
O=c1c(-c2cccs2)nc2cncnc2n1C1CC1 -58.3%
COc1ccccc1-c1nc(N(C)Cc2ccco2)c2ccccc2n1 -82.1%
COc1ccccc1CNc1nc(-c2ccc(N(C)C)cc2)nc2ccccc12 -83.9%
CCNc1ncc2nc(-c3cccc(C#N)c3)c(=O)n(C)c2n1 -36.9%
O=c1c(-c2ccc(Cl)cc2)nc2cnc(N3CCNCC3)nc2n1Cc1ccc(F)cc1 -56.9%
O=c1cnc2cnc(Nc3ccccc3)nc2n1C[C@H]1CCCO1 -38.1%

Potency, active:
COc1ccc(NC(=O)N2CCC3(CC2)CCN(C(=O)c2cccc(F)c2)CC3)cc1 12.6 µM
O=C(c1cccc(F)c1)N1CCC2(CC1)CCN(c1ccc(-c3ccccc3)cc1)CC2 12.6 µM

Potency, inactive:
Oc1cc2c(c(Cl)c1O)CCNC[C@H]2c1ccccc1
